In PubChem BioAssay (EPA / NIEHS):
Activity calls are given as the source filed them. The calls were made as follows: active = hit-call score of the fitted dose curve at least 0.9, where 1 is the maximum; inactive = score below 0.9.

Key:
[1] = ATG_CRE_CIS: Attagene CIS-FACTORIAL HepG2 Assay for human cAMP Responsive Element (CRE) binding protein 3 (AID 2282926); details: HepG2 CRE cis-reporter, Attagene multiplexed mRNA; actives raise or lower the signal
Method in brief: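 Assay format: transient reporter transfection of HepG2, 24 h treatment, total RNA isolation with DNase I step. Reporter abundance read by fluorescence after PCR and capillary separation; DMSO-normalised gain or loss fitting.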

[2] = ATG_CMV_CIS: Attagene CIS-FACTORIAL HepG2 Assay for human CMV (Internal Marker) (AID 2282928); details: HepG2 CMV promoter reporter, transcription factor profiling; actives raise or lower the signal;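 also: endpoint acts as a background internal control marker rather than a target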
Method in brief: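 Bidirectional fits against DMSO are applied to reporter mRNA, read by RT-PCR with capillary electrophoresis, from HepG2 cells exposed 24 h. The endpoint serves as an internal CMV background marker within the cis-factorial reporter panel.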

[3] = ATG_DR4_LXR_CIS: Attagene CIS-FACTORIAL HepG2 Assay for human Liver X Receptor (LXR), DR4 submotif (AID 2282929); details: HepG2 Attagene DR4 cis-reporter, mRNA transcription; actives raise or lower the signal
Method in brief: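 Measures endogenous transcription factor activity via a DR4-driven reporter transcript in human HepG2 cells. Compounds incubated 24 h; mRNA quantified by RT-PCR and capillary electrophoresis, analysed as gain or loss of signal versus DMSO.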

[4] = target: Aryl hydrocarbon receptor (Homo sapiens) (UniProt P35869); assay: ATG_Ahr_CIS: Attagene CIS-FACTORIAL HepG2 Assay for human Aryl Hydrocarbon Receptor (Ahr) (AID 2282930); details: HepG2 AhR cis-factorial reporter transcription; actives raise or lower the signal
Method in brief: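 Transient MRTU transfection of HepG2 → 24 h compound exposure → total RNA, oligo(dT) RT → PCR, 6-FAM extension, HpaI cut → CE fluorescence. DMSO = baseline; bidirectional curve fit.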

[5] = ATG_AP_1_CIS: Attagene CIS-FACTORIAL HepG2 Assay for human Activator Protein 1 (AP-1) (AID 2282931); details: HepG2 Attagene cis-factorial AP-1 reporter mRNA; actives raise or lower the signal
Method in brief: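 Bidirectional concentration-response fitting against DMSO controls. Underlying signal: reporter mRNA from cis-promoter constructs in transiently transfected HepG2, measured after 24 h by RT-PCR and capillary electrophoresis.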

[6] = ATG_BRE_CIS: Attagene CIS-FACTORIAL HepG2 Assay for human Bone Morphogenetic Protein (BMP) Response Element (BRE) (AID 2282933); details: HepG2 BMP response element reporter, Attagene transcription factor profiling; actives raise or lower the signal
Method in brief: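 Gain- or loss-of-signal was derived by bidirectional fitting against DMSO controls. The signal came from reporter mRNA, measured by RT-PCR and capillary electrophoresis, in HepG2 cells transiently carrying multiple reporter units and dosed for 24 h.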

[7] = target: Transcription factor E2F1 (Homo sapiens) (UniProt Q01094); assay: ATG_E2F_CIS: Attagene CIS-FACTORIAL HepG2 Assay for human E2F Transcription Factor 1 (AID 2282935); details: HepG2 Attagene cis-reporter, E2F reporter RNA transcripts; actives raise or lower the signal
Method in brief: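 Fluorescent RT-PCR products, digested with HpaI for 2 h at 37 C, are separated by capillary electrophoresis. Source RNA comes from transfected HepG2 cultures treated for 24 h.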

[8] = ATG_AP_2_CIS: Attagene CIS-FACTORIAL HepG2 Assay for human Activator Protein 2 (AP-2) (AID 2282932); details: HepG2 AP-2 cis-reporter, Attagene transcription factor profiling; actives raise or lower the signal
Method in brief: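 Transiently transfected HepG2 cells are exposed to chemical for 24 h. Reporter transcripts are then measured as fluorescence following RT-PCR and capillary separation, and gain- or loss-of-signal is fitted relative to DMSO.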

[9] = target: Retinoic acid receptor alpha (Homo sapiens) (UniProt P10276); assay: ATG_DR5_RAR_CIS: Attagene CIS-FACTORIAL HepG2 Assay for human Retinoic Acid Receptor Alpha (RARE), DR5 submotif (AID 2282934); details: HepG2 Attagene cis-factorial RARE DR5 reporter, mRNA; actives raise or lower the signal
Method in brief: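 Transient MRTU transfection of HepG2; 24 h compound treatment; TriZol RNA, oligo(dT) RT, PCR, FAM labelling, capillary electrophoresis. Bidirectional fit vs DMSO. Endogenous TF activity at DR5 RARE.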

Measured: AC50

Transcription factor E2F1 (Homo sapiens), sequence (Q01094 whole entry, looked up): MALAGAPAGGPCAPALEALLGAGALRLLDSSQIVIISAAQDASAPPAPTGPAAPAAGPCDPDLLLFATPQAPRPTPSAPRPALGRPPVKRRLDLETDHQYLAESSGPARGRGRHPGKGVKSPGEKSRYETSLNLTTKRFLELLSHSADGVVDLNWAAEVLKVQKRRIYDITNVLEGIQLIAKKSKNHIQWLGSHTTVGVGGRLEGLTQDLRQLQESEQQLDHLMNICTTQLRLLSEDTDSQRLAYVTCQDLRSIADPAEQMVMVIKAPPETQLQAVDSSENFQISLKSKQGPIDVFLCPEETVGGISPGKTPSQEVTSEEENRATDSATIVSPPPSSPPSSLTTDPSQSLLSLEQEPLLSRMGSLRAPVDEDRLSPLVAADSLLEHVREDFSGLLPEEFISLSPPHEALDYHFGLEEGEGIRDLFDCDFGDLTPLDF
Aryl hydrocarbon receptor (Homo sapiens), sequence (P35869 whole entry, looked up): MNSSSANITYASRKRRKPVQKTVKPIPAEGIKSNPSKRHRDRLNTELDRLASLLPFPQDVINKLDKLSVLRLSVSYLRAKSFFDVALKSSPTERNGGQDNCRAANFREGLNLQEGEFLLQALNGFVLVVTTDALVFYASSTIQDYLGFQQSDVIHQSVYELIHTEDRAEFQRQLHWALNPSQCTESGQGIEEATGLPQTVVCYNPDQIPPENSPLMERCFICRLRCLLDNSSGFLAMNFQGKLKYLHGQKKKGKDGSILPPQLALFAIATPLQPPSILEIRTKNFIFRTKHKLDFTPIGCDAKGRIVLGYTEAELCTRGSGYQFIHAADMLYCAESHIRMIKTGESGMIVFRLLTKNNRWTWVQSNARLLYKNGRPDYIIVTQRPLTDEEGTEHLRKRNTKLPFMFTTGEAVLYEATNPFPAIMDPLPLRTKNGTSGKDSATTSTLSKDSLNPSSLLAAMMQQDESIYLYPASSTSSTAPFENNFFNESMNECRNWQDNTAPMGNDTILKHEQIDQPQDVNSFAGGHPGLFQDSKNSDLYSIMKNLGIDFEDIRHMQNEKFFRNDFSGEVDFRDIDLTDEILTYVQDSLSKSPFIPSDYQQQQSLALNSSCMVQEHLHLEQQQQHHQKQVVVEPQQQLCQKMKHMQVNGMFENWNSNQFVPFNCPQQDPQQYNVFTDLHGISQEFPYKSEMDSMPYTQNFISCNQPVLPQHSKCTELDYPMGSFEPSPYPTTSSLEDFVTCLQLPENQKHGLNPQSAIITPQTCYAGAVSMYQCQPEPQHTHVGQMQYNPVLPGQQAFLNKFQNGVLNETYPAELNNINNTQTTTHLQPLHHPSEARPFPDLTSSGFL
Retinoic acid receptor alpha (Homo sapiens), sequence (P10276 whole entry, looked up): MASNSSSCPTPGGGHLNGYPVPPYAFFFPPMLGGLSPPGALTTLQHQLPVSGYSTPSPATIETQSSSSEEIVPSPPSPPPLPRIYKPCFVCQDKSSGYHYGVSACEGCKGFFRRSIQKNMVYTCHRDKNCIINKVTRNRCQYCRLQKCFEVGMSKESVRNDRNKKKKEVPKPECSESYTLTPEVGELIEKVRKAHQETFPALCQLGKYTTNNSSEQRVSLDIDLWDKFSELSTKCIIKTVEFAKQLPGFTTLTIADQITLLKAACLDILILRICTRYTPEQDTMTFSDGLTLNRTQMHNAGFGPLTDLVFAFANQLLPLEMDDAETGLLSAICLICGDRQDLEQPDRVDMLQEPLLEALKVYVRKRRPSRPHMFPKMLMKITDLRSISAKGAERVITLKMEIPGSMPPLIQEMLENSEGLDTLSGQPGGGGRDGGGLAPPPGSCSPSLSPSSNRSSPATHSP

NC(N)=NC(=O)c1nc(Cl)c(N)nc1N
active: [3] 149 µM
inactive: [1] | [2] | [4] | [5] | [6] | [7]

CCCCCCCCC
inactive: [1] | [2] | [3] | [4] | [5] | [8] | [6] | [7]

O=c1[nH]c(=O)n([C@H]2CCCO2)cc1F
inactive: [1] | [2] | [3] | [4] | [5] | [6] | [9] | [7]

CCCCCC(CO)CCC (stereo not drawn)
inactive: [1] | [2] | [4] | [5] | [7]

CC(C)(N)CO
inactive: [1] | [2] | [4] | [5] | [8] | [7]

CCC(C(=O)NC(N)=O)c1ccccc1 (stereo not drawn)
inactive: [1] | [2] | [3] | [4] | [5] | [8] | [6] | [7]

C=C(C)C(=O)O
inactive: [1] | [2] | [3] | [4] | [5] | [8] | [6] | [7]

CCCCCCCCCCCCCC(=O)O
inactive: [1] | [2] | [3] | [4] | [5] | [8] | [6] | [7]

CC(CCO)CCc1ccccc1 (stereo not drawn)
inactive: [1] | [2] | [3] | [4] | [5] | [8] | [6] | [7]

c1ccc(CCCc2ccccn2)cc1
active: [7] 72.7 µM
inactive: [1] | [2] | [3] | [4] | [5] | [8] | [6]

COc1cc2ncnc(Nc3cccc(Cl)c3)c2cc1OC
inactive: [1] | [2] | [3] | [4] | [5] | [6] | [7]

CC(C)(CO)[N+](=O)[O-]
inactive: [1] | [2] | [3] | [4] | [5] | [8] | [6] | [7]

O=C(O)c1cn(C2CC2)c2cc(N3CCNCC3)c(F)cc2c1=O
inactive: [1] | [2] | [3] | [4] | [5] | [8] | [6] | [7]

O=C(O)c1cccc([N+](=O)[O-])c1
inactive: [1] | [2] | [3] | [4] | [5] | [8] | [6] | [7]

O=C1CCCCCCCCCCCCCCO1
inactive: [8] | [6] | [7]
active: [1] 120 µM | [2] 100 µM | [3] 181 µM | [4] 145 µM | [5] 46.2 µM

O=CCCc1ccccc1
inactive: [1] | [2] | [3] | [4] | [5] | [8] | [6] | [7]

O=C(O)c1ccc(C(=O)O)cc1
inactive: [1] | [2] | [4] | [5] | [8] | [6] | [7]

CC(C)C[C@H]1C(=O)N2CCC[C@H]2[C@]2(O)O[C@](NC(=O)[C@@H]3C=C4c5cccc6[nH]c(Br)c(c56)C[C@H]4N(C)C3)(C(C)C)C(=O)N12
inactive: [1] | [2] | [4] | [5] | [8] | [6] | [7]
active: [3] 7.76 µM

Cc1cccc(C)c1C
inactive: [1] | [2] | [3] | [4] | [5] | [8] | [6] | [7]

CC(=O)C(C)=O
inactive: [1] | [3] | [4] | [5] | [8] | [6] | [7]
active: [2] 40.6 µM

CC1(C)CCC(C)(C)c2cc(C(=O)Nc3ccc(C(=O)O)cc3)ccc21
inactive: [1] | [2] | [4] | [5] | [7]
active: [3] 27.6 µM | [8] 66.6 µM

C=C(C)C(=O)OCCOC(=O)CC(C)=O
inactive: [1] | [2] | [3] | [4] | [5] | [7]

C=C(C)[C@@H]1CCC2=CC(=O)C[C@@H](C)[C@]2(C)C1
active: [3] 177 µM | [5] 53.4 µM | [6] 116 µM
inactive: [1] | [2] | [4] | [7]

O=c1oc(=O)c2cc3c(=O)oc(=O)c3cc12
inactive: [1] | [2] | [3] | [4] | [5] | [8] | [6] | [7]

O=[N+]([O-])c1ccc(C=Cc2ccc([N+](=O)[O-])cc2S(=O)(=O)O)c(S(=O)(=O)O)c1
inactive: [1] | [2] | [3] | [4] | [5] | [8] | [6] | [7]

O=C(O)COCCN1CCN(C(c2ccccc2)c2ccc(Cl)cc2)CC1 (stereo not drawn)
inactive: [1] | [2] | [3] | [4] | [5] | [8] | [6] | [7]

Cc1c(N(C)C)c(=O)n(-c2ccccc2)n1C
active: [4] 64.9 µM
inactive: [1] | [2] | [3] | [5] | [6] | [7]
